Experimental findings from PubChem BioAssay (NCATS) are described below.

Test [1] concerns the target Cytochrome P450 3A4 (Homo sapiens) (UniProt P08684). Briefly: qHTS Assay for Inhibitors and Substrates of Cytochrome P450 3A4 (AID 884). Note: potency is the fitted concentration of half-maximal effect; nearly all actives have a fitted effect of over 50% in size. Particulars: recombinant CYP3A4, Luciferin-PPXE luminescence; series mostly up to 57.1 µM. The procedure, abridged:
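20 nM human CYP3A4 with 25 uM Luciferin-PPXE (at KM) in 200 mM KPO4, preincubated 10 min with compound; NADPH regeneration started a 60 min RT reaction. Luciferin detected by luminescence, normalized to 57 uM ketoconazole as full inhibition.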
A general note: In qHTS, concentration-response curves come from the screen itself.

Test [2] shares this target. Put plainly: qHTS Assay for Activators of Cytochrome P450 3A4 (AID 885). Note: nearly all actives have a fitted effect of over 65% in size. Particulars: recombinant CYP3A4, Luciferin-PPXE luminescence, 60 min; series mostly up to 57.1 µM. The procedure, abridged: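 Signal was normalized against complete inhibition by 57 uM ketoconazole. The reaction used 20nM CYP3A4 with 25uM Luciferin-PPXE, 10-min compound preincubation and a 60-min NADPH-supported step at RT.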

Molecules are shown by their SMILES. A number with no mark means an inactive call. Inconclusive results are not listed. Active and inactive are the calls of the source. Calls come from the whole dose curve; as a rule, active = well fitted curve in the direction sought with a large enough effect; inconclusive = small, poorly fitted or top-dose-only effect, or another doubt; inactive = no such curve, though single readings can be large; an effect the other way counts as inactive or inconclusive.

Chain of Cytochrome P450 3A4 (Homo sapiens) (P08684 whole entry, looked up): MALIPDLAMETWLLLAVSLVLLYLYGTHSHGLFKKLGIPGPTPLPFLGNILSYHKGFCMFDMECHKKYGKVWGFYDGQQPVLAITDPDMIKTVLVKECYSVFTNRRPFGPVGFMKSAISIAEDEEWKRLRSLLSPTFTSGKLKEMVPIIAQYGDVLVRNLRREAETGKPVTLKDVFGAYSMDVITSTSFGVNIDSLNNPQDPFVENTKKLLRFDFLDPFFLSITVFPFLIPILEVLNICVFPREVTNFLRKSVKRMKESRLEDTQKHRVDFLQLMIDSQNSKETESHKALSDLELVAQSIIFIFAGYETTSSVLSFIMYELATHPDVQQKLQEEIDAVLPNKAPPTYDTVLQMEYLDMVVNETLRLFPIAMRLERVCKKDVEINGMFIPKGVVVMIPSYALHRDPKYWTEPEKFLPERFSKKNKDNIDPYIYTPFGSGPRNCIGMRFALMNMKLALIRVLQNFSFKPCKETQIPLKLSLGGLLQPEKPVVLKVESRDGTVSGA

Consider `COC(=O)[C@@H]1C[C@H]2CC[C@H](O)C[C@H]2N1Cc1ccc(C(C)(C)C)cc1`, for which, in test [1], the Potency is 5.01 µM (active). In addition, in test [2], the Potency result is “inactive”.

On to `COc1cccc([C@@H]2Oc3ccc(OC)cc3/C(=N/O[C@@H](C)c3cn([C@H]4COC[C@H]4O)nn3)[C@@H]2O)c1`, for which the Potency in test [1] is 3.16 µM (active). Also, in test [2], the activity change, positive = activation is -74.6% [at 11.4 µM].

Regarding `CCC1=C(OC(=O)N(CC)CC)N2C(=O)OC(=NCCc3c[nH]c4ccccc34)[C@]2(Cc2ccccc2)[C@H]2C1=CC[C@H]1C(=O)NC(=O)[C@H]12`, in test [1], the Potency was 2 µM (active). The Potency result in test [2] is “inactive”.

Consider `C/C(CCN1CCCc2nc(C)c(C)cc21)=N\O[C@@H](C)CN1CCCCc2nc(C)c(C)cc21`, for which the Potency in test [1] was 3.98 µM (active). Moreover, the activity change, positive = activation in test [2] was -69.7% [at 11.4 µM].

Regarding `CC(=O)OC[C@@H]1O[C@H](CCO/N=C(\C)CCC(=O)OC[C@@H]2O[C@H](C#Cc3ccccc3)C=C[C@@H]2Oc2ccc(C)cc2)C=C[C@@H]1OC(C)=O`, in test [1], the Potency was 3.16 µM (active). Also, the activity change, positive = activation in test [2] is -92.8% [at 11.4 µM].

With `CCC1=C(OC(=O)N(CC)CC)N2C(=O)OC(=NCCOC)[C@]2(C)[C@H]2C1=CC[C@H]1C(=O)N(CC)C(=O)[C@H]12`, in test [1], the Potency is 7.94 µM (active). In test [2], the Potency entry was “inactive”.

For `CCC1=C2CC[C@H]3C(=O)N(c4ccccc4)C(=O)[C@H]3[C@H]2[C@@]2(Cc3ccccc3)C(=NCC3CC3)OC(=O)N2C1=O`, the Potency in test [1] was 5.01 µM (active). For the same compound, the Potency entry in test [2] was “inactive”.

As for `CNC(=O)[C@@H](Cc1ccccc1)N(C)C(=O)[C@@H](Cc1ccc2ccccc2c1)N(C)C(=O)/C=C/CC(C)(C)N`, the Potency in test [1] was 7.94 µM (active). For the same compound, in test [2], the Potency result is “inactive”.

As for `CO[C@@H]1COC(=O)CCC[C@@H](C)[C@H](OC)COC(=O)[C@H](Cc2ccccc2)NC(=O)C/C=C\[C@H]1C`, the Potency in test [1] was 3.98 µM (active). The activity change, positive = activation in test [2] was -87.8% [at 11.4 µM].

Consider `COC(=O)c1cccc(C23CC4(C2)[C@H](CN(C)[C@@H]4c2ccccc2)C3c2ccccc2)c1` (stereo not given in full), for which the Potency in test [1] is 7.94 µM (active). Besides, the Potency entry in test [2] was “inactive”.

For `COC(=O)c1ccc(C23CC4(C2)[C@H](CN(Cc2cccnc2)[C@@H]4c2ccccc2)C3c2ccc(C(F)(F)F)cc2)cc1` (stereo not given in full), in test [1], the Potency was 5.01 µM (active). Also, in test [2], the Potency entry was “inactive”.

On to `N#Cc1ccc(C23CC4(C2)[C@H](CN(CC2CCCCC2)[C@@H]4c2ccccc2)C3c2ccccc2)cc1` (stereo not given in full), for which, in test [1], the Potency was 15.8 µM (active). For the same compound, in test [2], the Potency result is “inactive”.

Regarding `Clc1ccc(C2[C@H]3CN(CC4CCCCC4)[C@H](c4ccccc4)C34CC2(c2cccnc2)C4)cn1` (stereo not given in full), the Potency in test [1] is 3.98 µM (active). For the same compound, the Potency result in test [2] was “inactive”.

For the compound `Cc1ccc(S(=O)(=O)N[C@@H]2COC(=O)C/C=C\[C@H](C)COC(=O)N[C@@H](C)C(=O)C/C=C\[C@H]2C)cc1`, in test [1], the Potency was 3.16 µM (active). Also, the activity change, positive = activation in test [2] is -86.3% [at 11.4 µM].

Regarding `Cc1ccc(/C=C/C2=CC3(C)CC2(C)C(c2ccc(C)cc2)CC3=O)cc1` (stereo not given), the Potency in test [1] is 3.98 µM (active). In addition, the activity change, positive = activation in test [2] was -95.3% [at 11.4 µM].

Turning to `CCC1=C2CC[C@H]3C(=O)N(C)C(=O)[C@H]3[C@H]2[C@@]2(C)C(=NCc3ccccc3)OC(=O)N2C1=O`, the Potency in test [1] is 12.6 µM (active). For the same compound, the Potency entry in test [2] was “inactive”.

For `COC(=O)[C@@H]1CC[C@H](C)[C@@H](c2ccc(C)cc2)N1C(=O)c1ccc(/C=N\OC[C@@H](C)[C@H](OCc2ccccc2)C(C)C)cc1`, the Potency in test [1] is 3.98 µM (active). Moreover, the activity change, positive = activation in test [2] is -66.5% [at 11.4 µM].

Regarding `COC(=O)[C@@H]1C[C@H]2CC[C@H](O)C[C@H]2N1Cc1c(F)cccc1Cl`, the Potency in test [1] was 15.8 µM (active). Moreover, the Potency entry in test [2] was “inactive”.

Consider `c1ccc(C2[C@H]3CN(Cc4cccnc4)[C@H](c4ccccc4)C34CC2(c2ccccc2)C4)cc1` (stereo not given in full), for which, in test [1], the Potency was 1.58 µM (active). Further, the Potency result in test [2] is “inactive”.

As to `CCC1=C2CC[C@H]3C(=O)N(c4ccccc4)C(=O)[C@H]3[C@H]2[C@@]2(C)C(=NCC3CC3)OC(=O)N2C1=O`, the Potency in test [1] was 10 µM (active). The Potency result in test [2] was “inactive”.
